This is part of a sample that, as a whole, favours compounds with a hit. Of some 83,000 tested, about 20% had one in any assay.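 Treatment: one concentration, 48 hours, 96-well format. Scoring: percent growth, with anything below 10 considered active.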 A number with no mark means an inactive call. Calls of active or inactive are those of the source.
Tests used:
Assay in all cases: NCI-60 one-dose screen, 48 h (100 = growth as untreated, 0 = no growth, -100 = all killed)
Details in all cases: 10 µM unless noted
NCI-H23 lung = system: NCI-H23 lung
NCI-H226 lung = system: NCI-H226 lung
NCI-H322M lung = system: NCI-H322M lung
HOP-62 NSCLC = system: HOP-62 NSCLC
NCI-H460 lung = system: NCI-H460 lung
HOP-92 NSCLC = system: HOP-92 NSCLC
NCI-H522 lung = system: NCI-H522 lung
A549/ATCC NSCLC = system: A549/ATCC NSCLC
786-0 renal = system: 786-0 renal
COLO 205 colon = system: COLO 205 colon
DU-145 prostate = system: DU-145 prostate
K-562 leukemia = system: K-562 leukemia
MALME-3M melanoma = system: MALME-3M melanoma
MDA-MB-231 breast = system: MDA-MB-231 breast
RXF 393 renal = system: RXF 393 renal
SF-268 CNS = system: SF-268 CNS
SF-539 CNS = system: SF-539 CNS
UACC-257 melanoma = system: UACC-257 melanoma
M14 melanoma = system: M14 melanoma

| SMILES | growth (NCI-H23 lung) [%] | growth (NCI-H226 lung) [%] | growth (NCI-H322M lung) | growth (HOP-62 NSCLC) | growth (NCI-H460 lung) | growth (HOP-92 NSCLC) [%] | growth (NCI-H522 lung) | growth (A549/ATCC NSCLC) [%] | growth (786-0 renal) [%] | growth (COLO 205 colon) | growth (DU-145 prostate) | growth (K-562 leukemia) | growth (MALME-3M melanoma) | growth (MDA-MB-231 breast) | growth (RXF 393 renal) | growth (SF-268 CNS) [%] | growth (SF-539 CNS) | growth (UACC-257 melanoma) | growth (M14 melanoma) |
| --- | --- | --- | --- | --- | --- | --- | --- | --- | --- | --- | --- | --- | --- | --- | --- | --- | --- | --- | --- |
| Nc1nc2ccc([C@@H]3Nc4ccc5[nH]ncc5c4[C@H]4[C@H]5CCC(C5)[C@H]43)cc2s1 | 23.2 | 24.2 | -13% (active) | 12.2% | -26.8% (active) | 74.7 | -65.7% (active) | 25.8 | 43.9 | 6.12% (active) | 9.96% (active) | 19.4% | -55.7% (active) | 47.2% | -4.16% (active) | 48.4 | 0.597% (active) | 29.3% | 17.7% |
| COc1ccc(-c2nnc(SCC(=O)Nc3ccc(C(=O)/C=C/c4ccc(Cl)cc4)cc3)n2-c2ccccc2)cc1 | 91.1 | 103 | 118% | 100% | 106% | 105 | 84% | 88.5 | 97.4 | 107% | 101% | 96.7% | 112% | 79.6% | 106% | 91 | 101% | 115% | 85.9% |
| O=C1C(Cl)=C(N/N=c2/[nH][nH]/c(=N/NC3=C(Cl)C(=O)c4ccccc4C3=O)c3ccccc23)C(=O)c2ccccc21 | 82.5 | 74.8 | 58.4% | -10.5% (active) | 81.4% | 117 | 30.1% | 94.6 | 96 | 52.5% | 108% | 9.7% (active) | 84.8% | 42.8% | 73.7% | 41.7 | 47.3% | 97.7% | 92.8% |
| COc1ccc(-c2[nH]nc(N)c2-c2cc(OC)c(OC)c(OC)c2)cc1 | 17.4 | 68.3 | 7.95% (active) | 22% | 7.6% (active) | 31.3 | -32% (active) | 19.3 | 24 | -61.6% (active) | 2.62% (active) | -15.6% (active) | 25.8% | -10.6% (active) | 20% | 15.1 | -13.1% (active) | 58.1% | -5.11% (active) |
| CCN(CC)CCC(CNc1ccnc2cc(Cl)ccc12)c1ccc(O)cc1 (configuration not stated) | 91.3 | 102 | 72.7% | 87.4% | 54.2% | 53.3 | 97.9% | 97.8 | 92.3 | 71.5% | 91.4% | 10.6% | 93.5% | 74.1% | 52.5% | 69.5 | 88.4% | 93.4% | 6.04% (active) |
| CC1CCN(Cc2ccc(NC(=O)c3cc4ccc5cccnc5c4[nH]3)cc2)CC1 | 25.2 | 43 | 49.2% | 26.2% | 8.35% (active) | 63.7 | 23% | 25.7 | 36.8 | -16.3% (active) | 2.24% (active) | 8.98% (active) | 10.2% | 23.2% | -3.5% (active) | 37.4 | 8.44% (active) | -40.6% (active) | -22.5% (active) |
| CC(C)N=C1CCCC1C(=S)SSC(=S)C1CCCC1=NC(C)C (configuration not stated) | 75.5 | 90.6 | 86.7% | 24.5% | 47.5% | 103 | 8.07% (active) | 71.1 | 91.4 | 88.8% | 64.9% | 34.9% | 53.8% | 76.9% | 78.3% | 68.6 | 83.4% | 69.7% | 64.4% |
| O=C(O)C1[S][Sb]([CH](C(=O)O)[CH](C(=O)O)[Sb]2[S]C(C(=O)O)C(C(=O)O)[S]2)[S]C1C(=O)O (configuration not stated) | 104 | 105 | 95.8% | 123% | 84.6% | 91.6 | 42.4% | 89.2 | 93.7 | 114% | 97.1% | 76% | 31.3% | 88.2% | 103% | 104 | 76.3% | 89.3% | 74.5% |

— PubChem BioAssay (NCI)
